WT yeast gro inh: growth inhibition of WT yeast, mitochondrial fusion screen; 190,000 compounds, 2.1% hits; AID 1362; inhibition, % at 10 µM; mitochondrial fusion phenotypic screen, WT strain; in the data active means inhibition above about 58%; tested in S. cerevisiae
ROMK mod: modulates human ROMK potassium channel activity; B-score at 10 µM; P48048; 130,000 compounds, 2% hits; Tet-inducible ROMK, thallium flux fluorescence; actives lie on both sides; AID 1918;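 active means signal ratio slope over the read window, or its plate-corrected B-score, at least 3 SD from the plate mean, either direction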;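 further: B-score of the F/F0 ratio slope over 7 to 12 s after thallium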
Ins promoter up: MIN6 insulin promoter up-regulation; MIN6 insulin promoter-GFP reporter, high-content imaging; hits give high values; z-score at 5 µM; 190,000 compounds, 0.3% hits; AID 1625;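 active means z-score above 3 at 5 µM with at least 500 cells counted in the well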
Lmaj promast: reduces viability of Leishmania major promastigotes | resazurin fluorescence viability | inhibition, % at 10 µM | 200,000 compounds, 9% hits; in the data active means inhibition above about 50%;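 further: promastigotes grown with compound for 44 hours at 28 °C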
Insulin prom inh: TRM-6 insulin promoter activity inhibition; TRM-6 cells (human fetal islet line), insulin promoter-eGFP reporter, imaging; reporter expression induced with tamoxifen; inhibition, % at 2 µM; 130,000 compounds, 0.9% hits;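 active means inhibition above the mean plus 3 SD, with well images judged a real hit on visual review, cut at about 60% in these data, passing the limit was not always enough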
KCC2 mod: modulates chloride dependent transport by human KCC2; Q9H2X9; KCC2 cells, thallium flux FluoZin-2 fluorescence; B-score of Tl+ flux slope (higher = more flux/activation; lower = inhibition) at 10 µM; 190,000 compounds, 2.2% hits; AID 1456;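 active means thallium flux slope and its plate-corrected score both differing from the plate sample mean at a set confidence after two filtering rounds, in either direction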;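 further: slope of fluorescence scaled to starting intensity during 10 to 20 s after thallium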
The depositor's hits bear a star. Rows were chosen to be rich in hits. Some 12% of all compounds tested hit in one or more screens of this group.

Results for Cc1cc(C)c(C#N)c(SCC(=O)C(C)(C)C)n1 ?
WT yeast gro inh: -1; Ins promoter up: 1.6; Lmaj promast: 77*; Insulin prom inh: 24; KCC2 mod: -0.27

How did CCCCOc1ccc(C(=O)N2CCCC2C(=O)O)cc1 (centres undefined) do in these assays?
WT yeast gro inh: -20; ROMK mod: 0.23; Ins promoter up: 0.55; Lmaj promast: -7; Insulin prom inh: 32; KCC2 mod: 0.8

Results for CCc1nc(NCCN2CCOCC2)c2oc3ccccc3c2n1 ?
WT yeast gro inh: -11; ROMK mod: 0.052; Ins promoter up: 0.29; Lmaj promast: 15; Insulin prom inh: 85*

How did COc1cc(CNCCCN2CCOCC2)c(Br)cc1OCC(=O)Nc1ccccc1C do in these assays?
WT yeast gro inh: 5; ROMK mod: -0.67; Ins promoter up: 0.05; Lmaj promast: 57*; Insulin prom inh: -95; KCC2 mod: 0.37

How did COc1ccc(-n2c(SCC(=O)Nc3ccc4c(c3)OCO4)nc3c(c2=O)SCC3)cc1 do in these assays?
WT yeast gro inh: 17; Ins promoter up: 0.87; Lmaj promast: 11; KCC2 mod: 0.012

What do the screens show for `CCCCN(CCCC)CC1OCc2ccccc2CO1`?
WT yeast gro inh: 4; Ins promoter up: 0.37; Lmaj promast: 0; Insulin prom inh: 33; KCC2 mod: -0.43

How did Cc1nc2c3cc(F)ccc3n(Cc3ccccc3F)c2s1 do in these assays?
WT yeast gro inh: 35; ROMK mod: -0.00065; Ins promoter up: -0.35; Lmaj promast: -3; Insulin prom inh: 23; KCC2 mod: -0.72

What do the screens show for `Cc1cc2n(n1)C(c1ccc3c(c1)OCO3)Nc1c(C)cccc1-2` (centres undefined)?
WT yeast gro inh: 1; Ins promoter up: -0.49; Lmaj promast: 99*; KCC2 mod: -0.25

Results for O=C(NCCc1c[nH]c2ccccc12)C(=O)NCC1OCCCN1S(=O)(=O)c1ccccc1 (centres undefined) ?
WT yeast gro inh: -18; ROMK mod: -0.88; Ins promoter up: 0.54; Lmaj promast: 8; Insulin prom inh: -62; KCC2 mod: -0.27

What do the screens show for `COc1ccc(S(=O)(=O)N2CCN(S(=O)(=O)c3ccc4c(c3)OCCO4)CC2)cc1C`?
WT yeast gro inh: 21; ROMK mod: -2.8; Ins promoter up: 0.14; Lmaj promast: 61*; Insulin prom inh: -43; KCC2 mod: 0.55

Results for COc1ccc(CN2CCN(CCCc3ccccc3)CC2)c(OC)c1 ?
WT yeast gro inh: 18; ROMK mod: -0.67; Lmaj promast: 91*; KCC2 mod: -1.4

How did CCc1cc(C(=O)N2CCOCC2)c(NC2=NS(=O)(=O)c3ccccc32)s1 do in these assays?
WT yeast gro inh: -8; Ins promoter up: -0.42; Lmaj promast: -7; Insulin prom inh: 0; KCC2 mod: 0.47

How did C=CCNC(=S)Nc1ccc(C)c(S(=O)(=O)N2CCCCC2)c1 do in these assays?
WT yeast gro inh: 10; ROMK mod: -0.23; Ins promoter up: -0.14; Lmaj promast: 9; Insulin prom inh: -100; KCC2 mod: 0.23

What do the screens show for `CC1CCCCN1S(=O)(=O)c1ccc(S(=O)(=O)N(Cc2ccccc2)Cc2ccco2)cc1` (centres undefined)?
WT yeast gro inh: 0; ROMK mod: -2.2; Ins promoter up: -0.81; Lmaj promast: 69*; Insulin prom inh: 50; KCC2 mod: -0.35

How did C/C(=N\Nc1cccc2cccnc12)c1ccccn1 do in these assays?
WT yeast gro inh: 32; ROMK mod: -0.76; Ins promoter up: -0.09; Lmaj promast: 51*; KCC2 mod: -0.026

What do the screens show for `COc1ccc(NC(=O)CSc2nnc(N)n2CC(=O)Nc2ccc(OC)cc2)cc1`?
WT yeast gro inh: -8; ROMK mod: 0.62; Ins promoter up: -0.01; Lmaj promast: 8; Insulin prom inh: -21; KCC2 mod: 0.75

What do the screens show for `O=C(c1nc2ccc(Cl)cn2c1CNCCn1ccnc1)N1CCCCCCC1`?
WT yeast gro inh: -10; ROMK mod: -0.037; Lmaj promast: -6; Insulin prom inh: 55

How did O=C(COC(=O)C(Cc1ccccc1)NC(=O)c1ccccc1)c1ccccc1 (centres undefined) do in these assays?
WT yeast gro inh: -22; ROMK mod: 0.74; Ins promoter up: -0.32; Lmaj promast: -5; Insulin prom inh: 5; KCC2 mod: -0.35

How did CCOCCCNC(=O)C1CCN(C(=O)N(C)C)CC1 do in these assays?
WT yeast gro inh: -3; ROMK mod: -0.081; Ins promoter up: 1.1; Lmaj promast: -3; KCC2 mod: -0.19

How did Cn1cc(CN2CCN(CCc3ccccc3)C(CCO)C2)cn1 (centres undefined) do in these assays?
WT yeast gro inh: 8; ROMK mod: 0.8; Ins promoter up: 0.53; Lmaj promast: -2; KCC2 mod: -0.54

Results for C=C(C)c1cccc(C(C)(C)NC(=O)Nc2ccccc2OCC)c1 ?
WT yeast gro inh: 10; ROMK mod: 2.1; Ins promoter up: 0.59; Lmaj promast: 55*; Insulin prom inh: -14; KCC2 mod: 0.87

What do the screens show for `COc1ccccc1OCCCCCNCCO`?
WT yeast gro inh: 2; ROMK mod: 0.072; Ins promoter up: 0.86; Lmaj promast: 0; KCC2 mod: 0.24

What do the screens show for `COc1ccc(N=C2SC(C(=O)O)CC(=O)N2C)cc1` (centres undefined)?
WT yeast gro inh: 0; Ins promoter up: 0.49; Lmaj promast: -6; Insulin prom inh: 31

What do the screens show for `O=C(Nc1ccc(O)cc1)c1cccc(Oc2ccc([N+](=O)[O-])cc2)c1`?
WT yeast gro inh: 6; ROMK mod: 0.11; Ins promoter up: 1.1; Lmaj promast: 13; Insulin prom inh: -33; KCC2 mod: -0.81

Results for O=C(COc1ccc(Cl)cc1)N1CCN(C(=O)c2cccc(F)c2)CC1 ?
WT yeast gro inh: -2; ROMK mod: 0.42; Ins promoter up: 1; Lmaj promast: -4; Insulin prom inh: -44; KCC2 mod: -1.3

Results for CCOC(=O)c1ccc(S(=O)(=O)Nc2ccc3cn[nH]c3c2)cc1 ?
WT yeast gro inh: -5; Ins promoter up: -0.65; Lmaj promast: 68*; Insulin prom inh: -5; KCC2 mod: -0.13

Results for Cc1c(C(=O)Nc2ccc(F)cc2)oc2ccc(S(=O)(=O)N3CC(C)CC(C)C3)cc12 (centres undefined) ?
WT yeast gro inh: 19; ROMK mod: 0.68; Ins promoter up: -0.94; Lmaj promast: 30; Insulin prom inh: 71*; KCC2 mod: -1.2

What do the screens show for `CCSC1=NC2(CCCCC2)Nc2sc3c(c21)CCCC3`?
WT yeast gro inh: 20; ROMK mod: -0.01; Ins promoter up: -0.06; Lmaj promast: 100*; Insulin prom inh: 22; KCC2 mod: 0.85

What do the screens show for `Cc1ccc(-n2c3nc(=O)[nH]c(=O)c-3cc3cc([N+](=O)[O-])ccc32)cc1C`?
WT yeast gro inh: 9; Ins promoter up: -0.52; Lmaj promast: 94*; Insulin prom inh: 23; KCC2 mod: 0.41

What do the screens show for `CCn1c2ccccc2c2cc(NC(=O)CSc3nccc(=O)[nH]3)ccc21`?
WT yeast gro inh: -10; ROMK mod: -0.46; Lmaj promast: 90*; Insulin prom inh: -13; KCC2 mod: -2.3

Results for CCC(=O)N1CCc2cc(S(=O)(=O)NC(CC(C)C)C(=O)N3CCc4ccccc43)ccc21 (centres undefined) ?
WT yeast gro inh: -7; Ins promoter up: 0.01; Lmaj promast: 100*; KCC2 mod: 0.17

What do the screens show for `CCC(C)NC(=S)N1CCN(Cc2ccccc2)CC1` (centres undefined)?
WT yeast gro inh: -9; ROMK mod: -0.99; Ins promoter up: -1.1; Lmaj promast: -1; Insulin prom inh: -33; KCC2 mod: -1.4

Source: PubChem BioAssay (several laboratories)
